In the supplement of paper PMC6555819:

Assays:
Assay in all cases: PBM binding z-score (relative to random genomic background probes); higher = stronger binding; sequences stand for … in GC…GCGATTGACAGCGTAGAATGAAGG
[1] = tested on: RARb homodimer (NR concentration 270 nM)
In short: (§1)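 Binding z-scores were set against random background probes. The data came from custom Agilent 4×180K protein-binding microarrays carrying double-stranded probes with 34-nt variable regions, incubated 1 h with ligand-free nuclear receptor dimers. Partner-specific antibodies detected binding, and scanned fluorescence was regression-normalized.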

[2] = tested on: RARg:RXRa (NR concentration 270 nM, RXRa partner concentration 90 nM)
In short: as §1

[3] = tested on: RARg homodimer (NR concentration 270 nM)
In short: as §1

[4] = tested on: RXRa DBDmut IVT, anti-RXR (DBD mutation: RXRa K156A/R161A, NR concentration 90 nM)
In short: as §1

[5] = tested on: RXRa homodimer (NR concentration 180 nM)
In short: as §1

[6] = tested on: THRa:RXRa (NR concentration 90 nM, RXRa partner concentration 90 nM)
In short: as §1

[7] = tested on: THRa homodimer (NR concentration 90 nM)
In short: as §1

[8] = tested on: VDR homodimer (NR concentration 270 nM)
In short: as §1

| Sequence | PBM binding z-score [1] | PBM binding z-score [2] | PBM binding z-score [3] | PBM binding z-score [4] | PBM binding z-score [5] | PBM binding z-score [6] | PBM binding z-score [7] | PBM binding z-score [8] |
| --- | --- | --- | --- | --- | --- | --- | --- | --- |
| CGAACTAGGTCAAACGACAGTGAAAGGCGACGTA | 2.49 | 4.21 | 4.7 | 1.76 | 3.32 | 2.29 | 0.23 | 0.347 |
| GCTGCTAGGTCAACTGATGGTCAGCTAGAGCTCG | 3.68 | 5.23 | 5.53 | 1.73 | 2.87 | 3.1 | 1.07 | 0.0219 |
| CGAACTAGGTCACCTGGACAGTGAAGAGGTTGGA | 3.36 | 4.43 | 5.32 | 1.49 | 3.36 | 3.1 | 1.2 | 0.466 |
| CATACAGGGTCATCTAGGCCAGAGTAGGGACGGC | 3.37 | 5.16 | 4.85 | 3.17 | 5.72 | 3.6 | 1.37 | 3.3 |
| CGAACTTGGTCAAAGGACAGTGAAAGGCGACGTA | 1.3 | 1.24 | 1.69 | -0.0652 | 0.736 | 0.657 | -0.391 | -0.0452 |
| ATATGTAGGTTAGGGTCACTCAGAAAGTAGGGAA | 3.57 | 3.98 | 3.56 | 1.74 | 5.09 | 4.21 | 3.46 | 2.6 |
| CAAACTAGGTCACCGGGAGGTCAAAGTCCGCATG | 5.88 | 8.67 | 7.68 | 2.07 | 7.06 | 4.94 | 4.06 | 4.85 |
